# Experimental data as given in the supplement of paper PMC12340641.
# Counter-ions that a name gives are not always drawn.
# Molecular target: IKZF1 (dCK*-IKZF1 fusion in HEK293FT) (UniProt Q13422)
# Experiment: inhibition of IKZF1 HTRF signal (DMSO = 0%, pomalidomide 10 uM = 100%); higher = lower IKZF1 protein level
# Details: compound concentration: 5 uM, overnight (~20 h)
# Summary of the method: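 After overnight treatment at 37 °C with 5 μM compound in single wells, HEK293FT cells (2000/well, 384-well) stably expressing an IKZF1 fusion were lysed for 30 min at room temperature. A commercial HTRF total-IKZF1 antibody kit was incubated with the lysate overnight, and the time-resolved FRET ratio at 665/620 nm was corrected for background. Data are given as percent inhibition of IKZF1 signal relative, on each plate, to vehicle and a reference degrader, set at 0% and 100% respectively.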
# IKZF1 (dCK*-IKZF1 fusion in HEK293FT), sequence (Q13422 whole entry, looked up, the tested form may be a part): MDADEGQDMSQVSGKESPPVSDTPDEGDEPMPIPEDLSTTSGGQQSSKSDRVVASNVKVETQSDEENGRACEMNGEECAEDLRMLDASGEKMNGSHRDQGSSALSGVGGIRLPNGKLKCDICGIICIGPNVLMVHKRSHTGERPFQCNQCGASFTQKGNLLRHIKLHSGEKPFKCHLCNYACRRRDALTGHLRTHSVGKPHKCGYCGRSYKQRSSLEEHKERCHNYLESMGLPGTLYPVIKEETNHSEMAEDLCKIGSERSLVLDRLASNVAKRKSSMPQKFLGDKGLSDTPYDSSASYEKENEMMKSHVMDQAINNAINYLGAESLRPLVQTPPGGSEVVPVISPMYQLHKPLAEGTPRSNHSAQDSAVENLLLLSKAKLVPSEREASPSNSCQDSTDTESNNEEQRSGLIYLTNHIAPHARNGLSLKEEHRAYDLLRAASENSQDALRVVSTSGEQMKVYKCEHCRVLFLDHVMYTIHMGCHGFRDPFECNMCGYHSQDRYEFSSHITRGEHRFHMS
row,SMILES,inhibition of IKZF1 HTRF signal [%]
1,Nc1nnc(-c2cccc(Cl)c2Cl)c(N)n1,-57.4
2,Nc1ncn([C@@H]2O[C@H](CO)C(O)C2O)c(=O)n1 (stereo partly drawn) [Azacitidine],-5.73
3,N=c1ccn2c(n1)O[C@H]1[C@H](O)[C@@H](CO)O[C@H]12 [Cyclocytidine HCl],-19.3
4,CN(C)c1ccc2nc3ccc(N(C)C)cc3[s+]c2c1,56.3
5,c1ccc(C(NCCNC(c2ccccc2)c2ccccc2)c2ccccc2)cc1,-1.32

# Test system: HEK293FT dCK*-only
# Experiment: relative growth in counter assay (no AraC = 100%, AraC + DMSO = 0%); higher = more growth rescue independent of IKZF1
# Details: compound concentration: 5 uM; AraC concentration: 0.3 uM; overnight pretreatment + 4 days AraC
# Summary of the method: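 Counter assay in HEK293FT cells expressing dCK* alone (300/well, 384-well). Cells received 5 μM compound 2 h after seeding, then after overnight at 37 °C a nucleoside suicide substrate at 0.3 μM plus medium for 4 days. On day 5, Hoechst 33342-stained nuclei were counted by imaging. Relative growth was normalised per plate to wells without suicide substrate (100%) and substrate plus vehicle (0%).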
row,SMILES,relative growth in counter assay [%]
1,Clc1ccc(C(Cn2ccnc2)OCc2c(Cl)cccc2Cl)c(Cl)c1 (stereo not drawn) [Isoconazole nitrate (Travogen)],0.7
2,CCC(=O)O[C@@H]1CC(=O)O[C@H](C)C/C=C/C=C/[C@H](OC(C)=O)[C@H](C)C[C@H](CC=O)[C@H](O[C@@H]2O[C@H](C)[C@@H](O[C@H]3C[C@@](C)(OC(C)=O)[C@@H](OC(=O)CC)[C@H](C)O3)[C@H](N(C)C)[C@H]2O)[C@H]1OC [Midecamycin Acetate],2.69
3,Cc1cc(Nc2ncc(Cl)c(Nc3ccccc3S(=O)(=O)C(C)C)n2)c(OC(C)C)cc1C1CCN(CC(=O)NCCNc2cccc3c2C(=O)N(C2CCC(=O)NC2=O)C3=O)CC1 (stereo not drawn),3.63
4,COc1ccc2cc1Oc1ccc(cc1)C[C@H]1c3cc(c(OC)cc3CCN1C)Oc1c(OC)c(OC)cc3c1[C@H](C2)N(C)CC3 [Tetrandrine (Fanchinine)],-14.3
5,C[C@H]1COC2=C1C(=O)C(=O)c1c2ccc2c1CCCC2(C)C [Cryptotanshinone],0.04
6,O=C1Nc2ccc(I)cc2/C1=C/c1cc(Br)c(O)c(Br)c1,4.46
7,OCCN=CCNc1ccc(NCCNCCO)c2c(O)c3c(O)ccc(O)c3c(O)c12 [Mitoxantrone HCl],-34.8
8,O=C(Nc1ccc(Cl)nc1)c1ccc(Cl)cc1,4.25
9,CSc1nc2cc(Cl)c(Oc3cccc(Cl)c3Cl)cc2[nH]1,2.75
10,COC(=O)Nc1ccc(-c2nc(N3CCOCC3)c3cnn(C4CCN(Cc5cccnc5)CC4)c3n2)cc1,-33
11,C[C@@H]1CC2C3CCC4=CC(=O)C=C[C@]4(C)[C@@]3(F)[C@@H](O)C[C@]2(C)[C@H]1C(=O)CO (stereo partly drawn),-5.74
12,COc1cccc2c1C(=O)c1c(O)c3c(c(O)c1C2=O)C[C@@](O)(C(=O)CO)C[C@@H]3O[C@H]1C[C@H](N)[C@@H](O)[C@H](C)O1 [Epirubicin Hydrochloride],-34.5
13,CO[C@H]1/C=C/O[C@@]2(C)Oc3c(C)c(O)c4c(O)c(c(/C=N/N5CCN(C)CC5)c(O)c4c3C2=O)NC(=O)/C(C)=C\C=C\[C@H](C)[C@H](O)[C@@H](C)[C@@H](O)[C@@H](C)[C@H](OC(C)=O)[C@@H]1C,12.9
14,COc1cccc2c(O)c3c(O)c4c(c(O)c3c(O)c12)=C(O[C@H]1C[C@H](N)[C@@H](O)[C@H](C)O1)C[C@](O)(C(=O)CO)C=4 [Epirubicin HCl],-34.6
15,O=c1c(O)c(-c2cc(O)c(O)c(O)c2)oc2cc(O)cc(O)c12 [Myricetin (Cannabiscetin)],-1.64
16,OCCN1CCN(CCCN2c3ccccc3Sc3ccc(C(F)(F)F)cc32)CC1,12
17,S=C=Nc1ccc(N=C=S)cc1,3.25
18,CN(C)c1ccc2c(c1)Sc1cc(N(C)C)ccc1N2.CS(=O)(=O)O [Leucomethylene blue (Mesylate)],-19.7
19,CN1CCN(CCCN2c3ccccc3Sc3ccc(C(F)(F)F)cc32)CC1,23.1
20,CCCSc1ccc2[nH]c(NC(=O)OC)nc2c1 [Albendazole],6.7
21,O=C(OOC(=O)c1ccccc1)c1ccccc1,-0.7
22,O=C1C=CC(=O)C2=C1C1c3ccccc3C2c2ccccc21,-0.91
23,COc1cc(C(=O)NS(=O)(=O)c2ccccc2C)ccc1Cc1cn(C)c2ccc(NC(=O)OC3CCCC3)cc12 [Zafirlukast],-15.2
24,O=C(Nc1cccc(Cl)c1)Nc1ncc(CCNc2ncnc3ccsc23)s1 [SNS-314 methanesulfonate],-30.3
25,COC(=O)Nc1nc2ccc(C(=O)c3ccccc3)cc2[nH]1,-32.6
26,CC(CNC1CCCCC1)OC(=O)c1ccccc1 (stereo not drawn) [hexylcaine],0.35
27,C/C(=N\NC(=S)N1CCC1)c1ccccn1,-34.6
28,Nc1ccc(-c2nc3ccc(-c4nc5ccc(N)cc5[nH]4)cc3[nH]2)cc1,-6.2
